Data reported in PubChem BioAssay (NCATS).
The source made the active and inactive calls. The call rests on the fitted dose curve; in most records, active means well fitted curve in the direction sought with a large enough effect; inactive means no such curve, though single readings can be large or run the other way.

target: Alpha-galactosidase A (Homo sapiens) (UniProt P06280); assay: Counterscreen for Glucocerebrosidase Inhibitors: qHTS Assay for Human alpha-Galactosidase at pH 4.5 (AID 992); details: purified enzyme, fluorogenic substrate; series mostly up to 76.9 µM; activity change, negative = inhibition: at the top concentration; further: 0% is about no effect
Sequence (P06280 whole entry, looked up): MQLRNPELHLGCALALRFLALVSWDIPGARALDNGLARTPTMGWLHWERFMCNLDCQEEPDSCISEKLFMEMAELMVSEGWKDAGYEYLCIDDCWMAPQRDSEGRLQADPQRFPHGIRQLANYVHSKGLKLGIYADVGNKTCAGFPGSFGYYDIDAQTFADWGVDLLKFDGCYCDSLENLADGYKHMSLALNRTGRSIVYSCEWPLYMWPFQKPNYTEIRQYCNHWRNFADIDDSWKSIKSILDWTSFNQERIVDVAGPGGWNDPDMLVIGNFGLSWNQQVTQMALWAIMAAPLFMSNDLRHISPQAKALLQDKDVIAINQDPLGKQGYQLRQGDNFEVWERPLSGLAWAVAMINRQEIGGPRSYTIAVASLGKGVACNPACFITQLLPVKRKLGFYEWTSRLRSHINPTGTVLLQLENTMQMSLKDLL
Excerpt: NIH Chemical Genomics Center [NCGC]
NIH Molecular Libraries Screening Centers Network [MLSCN]
PI Name: Zheng, Wei [NIH]
Alpha-galactosidase is a homodimeric glycoprotein that hydrolyzes the terminal alpha-galactosyl moieties from glycolipids and glycoproteins. Deficiency of this enzyme results in Fabry Disease with progressive accumulation of globotriaosylceramide and other glycosphingolipids in vascular endothelial cells that causes renal failure, myocardial infarction and stroke, and premature death in patients. It has reported that the improper folding and trafficking of alpha-galactosidase resulted from the genetic mutations may account for a significant numbers of Fabry patients. […] We optimized this alpha-galactosidase assay in 1536-well plate format for identifying the novel small molecule inhibitors with the structures other than the sugar analogs in order to develop the new pharmacological chaperones.
NCGC Assay Protocol Summary:
This is a fluorogenic enzyme assay with 4-Methylumbelliferyl alpha-D-galactopyranoside as the substrate and human […] as the enzyme preparation. Upon the hydrolysis of this fluorogenic substrate, the resulting product, […]. 4-Methyllumbelliferone, can be excited at 365 nm and emits at 440 nm which can be detected by a standard fluorescence plate reader. Data were normalized to the controls for basal activity (without enzyme) and 100% activity (with enzyme). In the AC50 values were determined from concentration-response data modeled with the standard Hill equation.
Assay buffer: 50 mM citric acid, 0.005% Tween-20, pH 4.5. (pH 4.5 is an optimal condition for this enzyme assay)
1536-well assay protocol for the human alpha-galactosidase:
(1) Add 2 ul/well of enzyme (2 nM final)
(2) Add 23 nL compounds in DMSO solution. The final titration was 0.7 nM to 77 uM.
(3) Add 1 ul of substrate (80 uM final)
(4) Incubate at room temperature for 20 min.
(5) Add 2 ul stop solution (1M NaOH and 1M Glycine mixture, pH 10)
(6) Detect the assay plate in a ViewLux plate reader (PerkinElmer) with Ex=365 nm and Em=440nm.
Keywords: Alpha-galactosidase, Fabry Disease, pharmacological chaperone, chaperone therapy, high throughput screening, alpha-galactosidase inhibitor, MLSMR, MLSCN, NIH Roadmap, qHTS and NCGC

Row | SMILES | activity change, negative = inhibition
1 | C[C@@H]1O[C@@H](O[C@H]2C[C@@H](O)[C@]3(CO)[C@@H]4[C@@H](O)C[C@]5(C)[C@H]([C@@H]6COC(=O)C6)CC[C@@]5(O)[C@H]4CC[C@@]3(O)C2)[C@H](O)[C@H](O)[C@@H]1O | 2.91% (inactive)
2 | CC(C)(C)NC[C@H](O)c1ccccc1Cl | -2.71% (inactive)
3 | N[C@@H]1CCc2cc(O)c(O)cc2C1 | 2.03% (inactive)
4 | CCCC[N+]1(C)[C@@H]2CC(OC(=O)[C@@H](CO)c3ccccc3)C[C@H]1[C@H]1O[C@H]12 (stereo partly drawn) | 1.77% (inactive)
5 | C/C=C(\C)C(=O)O[C@@H]1C(C)=C2[C@H]([C@@H]1OC(=O)CCCCCCC)[C@@](C)(OC(C)=O)C[C@@H](OC(=O)CCC)[C@@]1(O)[C@H]2OC(=O)[C@]1(C)O | -13.9% (inactive)
6 | CCN1C[C@]2(C)CC[C@@H](O)[C@]34[C@@H]5CC6[C@@H](OC)C[C@@](O)([C@H]5[C@@H]6O)[C@@H](C[C@@H]23)[C@H]14 | -4.67% (inactive)
7 | CC[C@H](CO)NC(=O)[C@@H]1C=C2c3cccc4[nH]cc(c34)C[C@@H]2N(C)C1 | -1.47% (inactive)
8 | CN1[C@@H]2CC[C@H]1CC(O[C@@H](c1ccccc1)c1ccccc1N)C2 (stereo partly drawn) | -1.65% (inactive)
9 | O=[N+]([O-])c1ccc(O[C@H]2O[C@@H](CO)[C@@H](O)[C@@H](O)[C@@H]2F)c([N+](=O)[O-])c1 | -4.03% (inactive)
10 | C=CCN1C[C@@H](C)N([C@H](c2ccc(C(=O)N(CC)CC)cc2)c2cccc(OC)c2)C[C@H]1C | -2.12% (inactive)
11 | C[N+]1(C)CCO[C@@](O)(c2ccc(-c3ccc([C@]4(O)C[N+](C)(C)CCO4)cc3)cc2)C1 | -1.85% (inactive)
12 | C=CCN1CC[C@]23c4c5ccc(O)c4O[C@@H]2C(=O)CC[C@@]3(O)[C@H]1C5 | -1.66% (inactive)
13 | C=CCN1CC[C@@]23CCCC[C@@H]2[C@@H]1Cc1ccc(O)cc13 | -1.28% (inactive)
14 | C=CCN1CCc2cccc3c2[C@@H]1Cc1ccc(O)c(O)c1-3 | -2.43% (inactive)
15 | Ic1ccccc1CN[C@@H]1C2CCN(CC2)[C@H]1C(c1ccccc1)c1ccccc1 | -5.23% (inactive)
16 | NC(N)=Nc1ccc2[nH]c3c(c2c1)C[C@]1(O)[C@@H]2Cc4ccc(O)c5c4[C@]1(CCN2CC1CC1)[C@H]3O5 | -1.98% (inactive)
17 | C[C@@H](Cc1ccc2c(c1)OC(C(=O)O)(C(=O)O)O2)NC[C@H](O)c1cccc(Cl)c1 | 5.31% (inactive)
18 | C=C(C)[C@H]1Cc2c(ccc3c2O[C@H]2COc4cc(OC)c(OC)cc4[C@@H]2C3=O)O1 | -2.13% (inactive)
19 | CC(C)n1cc2c3c(cccc31)[C@@H]1C[C@H](C(=O)O[C@@H](C)[C@H](C)O)CN(C)[C@H]1C2 | -3.02% (inactive)

Row | SMILES | activity change, negative = inhibition
20 | CC[C@H](CO)NC(=O)[C@@H]1C=C2c3cccc4c3c(cn4C)C[C@@H]2N(C)C1 | -2.38% (inactive)
21 | Oc1cc2c(cc1O)[C@H]1c3ccccc3CN[C@@H]1CC2 | -0.184% (inactive)
22 | CCN(CC)C(=O)N[C@H]1C[C@H]2c3cccc4[nH]cc(c34)C[C@@H]2N(C)C1 | -1.1% (inactive)
23 | NC(=O)c1ccc(OC[C@H](O)CN2CC=C(c3ccc(F)cc3)CC2)cc1 | -2.37% (inactive)
24 | C[C@]12Cc3cn4c(nc3C=C1CC[C@H]1[C@@H]2CC[C@@]2(C)[C@H]1CC[C@@]2(O)C#N)nc1ccccc14 | -6.51% (inactive)
25 | Oc1ccc2c3c1O[C@@H]1[C@@H](O)CC[C@]4(O)[C@H](C2)N(CC2CCC2)CC[C@@]314 | 1.38% (inactive)
26 | CCCCCCCCCCCCCC(=O)O[C@H]1[C@@H](C)[C@@]2(O)[C@@H](C=C(CO)C[C@]3(O)C(=O)C(C)=C[C@@H]23)C2C(C)(C)[C@]21OC(C)=O (stereo partly drawn) | -22.8% (inactive)
27 | C[C@@H]1O[C@@H](O[C@H]2C[C@@H](O)[C@]3(CO)[C@@H]4[C@@H](O)C[C@]5(C)[C@H](C6=CC(=O)OC6)CC[C@@]5(O)[C@H]4CC[C@@]3(O)C2)[C@H](O)[C@H](O)[C@@H]1O | 3.52% (inactive)
28 | O[C@@H]1CCCC[C@H]1N1CCC(c2ccccc2)CC1 | -2.11% (inactive)
29 | C[C@H](N[C@@H](C)CCc1ccccc1)[C@H](O)c1ccc(O)cc1 | 0.973% (inactive)
30 | CN[C@@H](C)[C@@H](O)c1ccccc1 | -5.34% (inactive)
31 | CC(C)(O)[C@H]1[C@H]2OC(=O)[C@@H]1[C@]1(O)C[C@H]3O[C@]34C(=O)O[C@H]2[C@]14C (tested in a mixture with another compound) | -0.063% (inactive)
32 | N[C@@H](Cc1cc(O)c(O)cc1O)C(=O)O | -13.9% (inactive)
33 | CCCN1CCc2cccc3c2[C@@H]1Cc1ccc(O)c(O)c1-3 | 0.004% (inactive)
34 | C[C@H](N)c1cccc(Cl)c1Cl | -0.13% (inactive)
35 | CCCN1CCC[C@H](c2cccc(C#N)c2)C1 | 1.17% (inactive)
36 | COC[C@H]1OC(=O)c2coc3c2[C@@]1(C)C1=C(C3=O)[C@H]2CCC(=O)[C@@]2(C)C[C@H]1OC(C)=O | -4.12% (inactive)
37 | COc1ccc2c(c1)[C@]13CCCC[C@@H]1[C@H](C2)N(C)CC3 | -3.01% (inactive)
38 | C[C@]1(C(=O)O)[C@@H]2CC[C@@H](O2)[C@@]1(C)C(=O)O | 0.0848% (inactive)
